Inconclusive results are not listed. The source made the active and inactive calls. Calls come from the whole dose curve; as a rule, active = well fitted cell-killing curve with a large enough effect; inconclusive = small, poorly fitted or top-dose-only effect; inactive = flat fitted curve, though single readings scatter.
Assay: U-118MG Cancer Cell Toxicity qHTS against the NCATS CANVASS Library (AID 1347351)
Conditions: U-118MG viability, CellTiter-Glo luminescence, 72 h; series mostly up to 38.3 µM; activity change, negative = cytotoxicity: at the top concentration; outcome: at the top concentration
Excerpt: Natural products and their derivatives continue to be wellsprings of nascent therapeutic potential. However, many laboratories have limited resources for biological evaluation, leaving their previously isolated or synthesized compounds largely or completely untested. To address this issue, the Canvass library of natural products was assembled (https://tripod.nih.gov/canvass), in collaboration with academic and industry researchers, for quantitative high-throughput screening (qHTS) across a diverse set of cell-based and biochemical assays. The pure (>85% purity by liquid chromatography/mass spectrometry [LC/MS]) Canvass library of 346 natural products were submitted by 45 academic laboratories and companies around the world. We collected pure natural products to circumvent deconvolution and structure elucidation due to time and resource limitations. The library was formatted into 1536-well plates and evaluated in 50 qHTS (in an 11-pnt concentration series) bioassays with broad scope of disease-relevant mechanisms. The resulting data set from 50 different assays was then systematically analyzed to identify overall trends and specific natural products with interesting biological activities. Reported herein are the results of each individual qHTS and their corresponding assay protocol. National Center for Advancing Translational Sciences (NCATS), Rockville, MD National Institute of Health (NIH), Bethesda, Maryland
Cancer Cell Toxicity protocol for cell lines COV-362, OV-KATE, OV-SAHO, UWB1.289, UWB1.289-WTBRCA1, HEK-293, HPAF-II, Panc-1005, SW1088, or U-118MG. 1. In a 1536 well, white solid bottom tissue culture plates (Corning 7494), corresponding cells (COV-362, OV-KATE, OV-SAHO, UWB1.289, UWB1.289-WTBRCA1, HEK-293, HPAF-II, Panc-1005, SW1088, or U-118MG) were dispensed in each well at a final concentration of 1000 cells / well (6uL volume) using the Multidrop Combi (Thermo Fisher Scientific) dispenser. 2. The plates were incubated for 4 hours at 37 degrees C/5% CO2/95% Rh. 3. Compounds were pin transferred (~23nL volume) via Wako Pin-tool (Wako Automation, Richmond VA) equipped with a 1536 pin head. The assay plates were treated with compounds in an 11-pnt concentration series with a final concentration range of […] to 85uM. 4. Bortezomib was used as a single dose control (0.5mM column 4, rows 1 - 32) at a final concentration of 1.9uM and as a 16pnt titration (1mM; 1:2 dilution; 16-points; n = 2; column 3, rows 1 - 32) with final concentration range of 0.1nM - 3.8uM. 5. The assay plates were incubated for 72 hours at 37 degrees C/5% CO2/95% Rh. 6. 3uL CellTiter-Glo detection reagent was then added to the plates (columns 2 - 48, rows 1 - 32) and incubated at room temperature for additional 15min. 7. Luminescence signal was acquired via the ViewLux plate reader (PerkinElmer) using a clear filter, 2 second exposure and 2x binning settings.
% is set by controls: 0 for no effect and ±100 for the full control effect; potency is the fitted concentration of half-maximal effect.

Row | Structure (SMILES) | activity change, negative = cytotoxicity | Potency | outcome
1 | CCN1C[C@]2(C)CC[C@@H](O)[C@]34C1[C@H](C[C@H]23)C12CCC(CC14)[C@](O)(CO)[C@H]2O (some centres undefined) | -4.6% (inactive) |  | 
2 | CC[C@@H]1CN2CC[C@@]3(O)C(=Nc4cccc(OC)c43)[C@@H]2C[C@@H]1/C(=C\OC)C(=O)OC | 3.92% (inactive) |  | 
3 | NCCc1ccccc1 | 1.21% (inactive) |  | 
4 | CN1C(=O)[C@]23CC4C(C)(C)[C@@]5(C[C@@]41CN2CC[C@@]3(C)O)C(=O)Nc1c5ccc2c1OC=CC(C)(C)O2 (some centres undefined) | -8.27% (inactive) |  | 
5 | COc1ccc2c3c([nH]c2c1)C(C)=NCC3 | -21.8% (inactive) |  | 
6 | CO[C@H](c1ccccc1)[C@H]1NC(=O)C(C)NC(=O)C(C[C@@H](C)CO)N(C)C(=O)[C@@H](C(O)c2cn(C(C)(C)C3CO3)c3ccccc23)NC(=O)C(C(C)C=C(C)C)NC(=O)C(CC(C)C)N(C)C(=O)C(C(C)C)NC1=O (some centres undefined) | -6.17% [at 22.9 µM] (inactive) |  | 
7 | C[C@@H]1CC[C@@H](c2ccoc2)N2C[C@@]3(CC[C@@H]12)CS[C@@]1(CC[C@H]2[C@H](C)CC[C@@H](c4ccoc4)N2[C@@H]1O)C3 |  | 8.41 µM (active) | 
8 | CCC(=O)CCCCC[C@@H]1NC(=O)[C@H]2CCCCN2C(=O)[C@H]([C@@H](C)CC)NC(=O)[C@H](Cc2cn(OC)c3ccccc23)NC1=O |  | 0.53 µM (active) | 
9 | C[C@]12CC(O)C3[C@@H](CCC4C[C@@H](O)CC[C@@]43CO)[C@@]1(O)CCC2C1=CC(=O)OC1 (some centres undefined) | -2.49% (inactive) |  | 
10 | O=C(c1ccccc1O)c1[nH]c(Cl)c(Cl)c1-n1c(C(=O)c2ccccc2O)cc(Cl)c1Cl |  | 6.68 µM (active) | 
11 | CC=C1CN(C=O)[C@H]2C[C@@H]1[C@@H](C(=O)OC)[C@@]13CCOC21Nc1ccccc13 (some centres undefined) | -6.33% (inactive) |  | 
12 | CO[C@@H](/C=C/CC/C=C/C(=O)O)[C@@H](O)[C@H](C)[C@@H](O)/C(C)=C/[C@H](C)C(=O)CCCC1CC(=O)NC(=O)C1 |  |  | inactive
13 | CC1=CC(=O)C2=C(C)C[C@H](O)[C@@H]3[C@H](OC(=O)[C@@H]3C)[C@@H]12 | -4.46% (inactive) |  | 
14 | CCCCC[C@@H]1OC(=O)[C@@H](C)N(C)C(=O)[C@H](CCCCC)OC(=O)C(C)N(C)C(=O)[C@H](CCCCC)OC(=O)[C@@H](C)N(C)C(=O)[C@H](CCCCC)OC(=O)C(C)N(C)C1=O (some centres undefined) |  | 14.9 µM (active) | 
15 | CN(C)Cc1c[nH]c2ccccc12 | -1.35% (inactive) |  | 
16 | CC1=CC2CC[C@@H]3[C@@H](C)C[C@H](C)[C@@H](C1)N23 (some centres undefined) | 0.211% (inactive) |  | 
17 | CO[C@@H](/C=C/CC/C=C/C(=O)O)[C@@H](O)[C@H](C)/C=C(\C)[C@@H](O)[C@H](C)C(=O)CCCC1CC(=O)NC(=O)C1 | -3.86% (inactive) |  | 
18 | COC(=O)C1=C2Nc3ccccc3[C@@]23CCN2CC(C(C)=O)C1C[C@H]23 (some centres undefined) | -1.75% (inactive) |  | 
19 | CCCC[C@@H]1CC[C@H]2CCCC(CCC)N12 (some centres undefined) | -5.1% (inactive) |  | 
20 | CC(=O)N[C@H]1CCN2CCC[C@H]12 | -6.12% [at 85.4 µM] (inactive) |  | 
21 | CNCCc1ccccc1 | 0.126% (inactive) |  | 
22 | CNCCc1c[nH]c2ccccc12 | -8.17% (inactive) |  | 
23 | CCC[C@H]1CC[C@H]2[C@H](C)CCC[C@H]2N1 | -9.62% (inactive) |  | 
24 | CCN1C[C@]2(C)CC[C@H](O)[C@]34C1C(C[C@H]23)[C@@]12CC[C@H](CC14)[C@](O)(COC(=O)c1ccc(OC)c(OC)c1)[C@H]2O (some centres undefined) | -17.1% (inactive) |  | 
25 | C/C=C1/CN2CC[C@]34C(=Nc5ccccc53)[C@@H]2C[C@@H]1[C@H]4C(=O)OC | -0.929% [at 76 µM] (inactive) |  | 
26 | CNCCc1ccc(O)cc1 | 3.52% (inactive) |  | 
27 | C=C1[C@@H](C)[C@H]2[C@H](Cc3ccccc3)NC(=O)[C@]23OC(=O)/C=C/[C@H](O)CCC[C@@H](C)C/C=C/[C@H]3[C@@H]1O | -28.6% (inactive) |  | 
28 | CC[N@@+]1([O-])C[C@]2(C)CC[C@@H](O)[C@@]34C5C[C@H]6CC[C@@]5(C(C[C@H]23)C41)[C@H](O)[C@@]6(O)CO (some centres undefined) | -4.07% (inactive) |  | 
29 | COc1ccc(C23Oc4cc(OC)cc(OC)c4[C@](O)([C@H](c4ccccc4)C2C(=O)NCCCCNC(=O)c2ccccc2)[C@@H]3O)cc1 (some centres undefined) | -19.9% (inactive) |  | 

Reference: PubChem BioAssay (NCATS)
